The panel holds about 79,000 compounds, 15% with a hit somewhere; the sample as a whole holds those more often. Calls of active or inactive are those of the source. Cut-off read from the data, not from the text of the source: active = growth inhibition above about 70%; inactive = the rest.

This assay in a line: NCI Yeast Anticancer Drug Screen. Data for the rad50 strain (AID 155).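 Note: 0% = growth of vehicle-only cultures of the same strain.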 Particulars: S. cerevisiae rad50 strain growth inhibition; at 5.0 µM (retest, dose inferred, filed as 0.5); active compounds read high. The essentials:
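Inhibition values express reduced yeast growth in compound-treated cultures relative to vehicle-treated controls.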
Take `O=[N+]([O-])c1cc[n+]([O-])c2ccccc12`: the growth inhibition was 99% (active).

With `COc1c[c]([Hg][O]C(C)=O)c(OC)c(NC(=O)CC(C)=O)[c]1[Hg][O]C(C)=O`, the growth inhibition is 97% (active).

As to `CN(C)c1ccc(C2N(Cc3ccc(N(CCCl)CCCl)cc3)CCCN2Cc2ccc(N(CCCl)CCCl)cc2)cc1`, the growth inhibition was 1% (inactive).

Turning to `CC(=O)c1ccc(-[n+]2c(C)cc(-c3ccccc3)cc2C)cc1`, the growth inhibition is -11% (inactive).

For `[O]=[Sb]([OH])([OH])[c]1ccc(NC2OC(CO)C(O)C(O)C2O)cc1` (stereo unspecified), the growth inhibition was 0% (inactive).

Regarding `CCC1CN1P(=O)(Oc1ccccc1)N1CC1CC` (stereo unspecified), the growth inhibition is -2% (inactive).

In the case of `CCN(CC)CC(=O)c1cc2ccccc2c2ccccc12`, the growth inhibition is 36% (inactive).

Consider `O=C1CCCC1Cl` (stereo unspecified), for which the growth inhibition was -2% (inactive).

For `N#C[S-].[La+3].c1ccc(-c2ccccn2)nc1.c1ccc(-c2ccccn2)nc1.c1ccc(-c2ccccn2)nc1`, the growth inhibition was 61% (inactive).

On to `O=c1s[se]c2ccccc12`, for which the growth inhibition was 27% (inactive).

With `O=C(CCl)Nc1ccc(Cl)cc1`, the growth inhibition is 3% (inactive).

Take `O=C1N[C@H]2[C@H](O)[C@H](O)[C@@H](O)[C@H](O)[C@@H]2c2cc3c(c(O)c21)OCO3`: the growth inhibition was 12% (inactive).

As for `O=C(Nc1n[c]([Hg][Cl])[c]([Hg][Cl])s1)OCc1ccccc1`, the growth inhibition is 99% (active).

`CC[C@@]1(O)C[C@H](OC2CC(N(C)C)C(O)C(C)O2)c2c(cc3c(c2O)C(=O)c2c(O)ccc(O)c2C3=O)[C@H]1C(=O)OC` (stereo partly specified): the growth inhibition was 96% (active).

With `CCCCCc1cc(O)c(CCCC)c(O)c1`, the growth inhibition is -107% (inactive).

Regarding `NC(=O)/C=C/c1ccc([As]=O)cc1` (stereo unspecified), the growth inhibition is 1% (inactive).

The record behind these values is PubChem BioAssay (NCI).
